Bioassay records deposited in PubChem by National Center for Advancing Translational Sciences (NCATS).
In the library only some 4.6% were active in any assay of this set; here they are far more common.
TRHR enhancer-1: qHTS for Small Molecule Agonists and Allosteric Enhancers of Human TRH Receptor: Primary Screen for Enhancers; enhancement, % at 2 µM; 360,000 compounds, 0.66% hits; AID 493056, 2011; TRHR cells, fluo-8 calcium fluorescence, EC20 TRH enhancement; Thyrotropin-releasing hormone receptor (Homo sapiens), P34981; in the data active = enhancement above about 30%; note: 0% is about no effect
Target sequence (P34981 whole entry, looked up): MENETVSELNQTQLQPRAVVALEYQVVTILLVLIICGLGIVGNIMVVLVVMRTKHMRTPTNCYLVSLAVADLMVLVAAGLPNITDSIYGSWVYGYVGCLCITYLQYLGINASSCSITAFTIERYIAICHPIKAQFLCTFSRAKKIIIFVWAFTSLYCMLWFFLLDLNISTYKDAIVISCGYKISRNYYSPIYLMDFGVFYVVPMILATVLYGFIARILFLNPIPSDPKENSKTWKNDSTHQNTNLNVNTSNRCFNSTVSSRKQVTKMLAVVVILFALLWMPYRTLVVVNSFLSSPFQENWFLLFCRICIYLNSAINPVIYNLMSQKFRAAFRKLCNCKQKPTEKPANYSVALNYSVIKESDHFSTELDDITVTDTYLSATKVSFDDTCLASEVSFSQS
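Enhancer read-out: after compound pinning and an initial kinetic agonist-mode read, an EC20 of TRH (10 nM final) was injected and fluo-8 calcium signal (Ex 480/Em 530) followed at 1 s/cycle for 100 cycles in TRHR-expressing cells.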
D1 antag: Antagonist of Human D 1 Dopamine Receptor: qHTS | D(1A) dopamine receptor (Homo sapiens), P21728 | HEK293 TREx D1 cells, calcium flux, dopamine EC80; active compounds read low | activity change, negative = inhibition, % at 10 µM | 360,000 compounds, 3.2% hits | AID 504652, 2011; in the data active = activity change below about -30%; note: % is set by controls: 0 for no effect and ±100 for the full control effect
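Tetracycline-induced HEK293 T-REx cells with force-coupled D1 receptor were loaded with a no-wash calcium dye. Compound was added after a 10 s baseline and read kinetically for 180 s; EC80 dopamine was then added and calcium flux followed another 180 s.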
D1 ag: Allosteric Agonists of the Human D1 Dopamine Receptor: qHTS; activation, % at 2 µM; 360,000 compounds, 1% hits; HEK293 T-REx D1 cells, calcium flux, agonist mode; AID 504660, 2011; note: 0% is about no effect
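Tetracycline-induced HEK293 TREx D1 cells, force-coupled to calcium signalling, were dye-loaded with a no-wash calcium kit. Compound was pin-added after a 10 s baseline. Fluorescence was read kinetically at 1 cycle/s for 180 s, with calcium rises flagged as agonism.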
D1 potentiator: Potentiators of Human D1 Dopamine Receptor: qHTS; potentiation, % at 10 µM; 360,000 compounds, 0.036% hits; HEK293 TREx D1 cells, calcium flux, dopamine EC20 potentiation; D(1A) dopamine receptor (Homo sapiens), P21728; AID 504651, 2011; in the data active = potentiation above about 30%; note: 0% is about no effect
TRHR agonist-1: qHTS for Small Molecule Agonists and Allosteric Enhancers of Human TRH Receptor: Primary Screen for Agonists; TRHR cells, calcium flux fluo-8, FDSS agonist mode; activation, % at 2 µM; 360,000 compounds, 0.18% hits; note: 0% is about no effect
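TRHR-expressing cells loaded with fluo-8 calcium dye; 23 nL library compound pin-transferred, kinetic FDSS fluorescence (Ex 480/Em 530) recorded about 180 s for agonist-induced calcium release, before a 10 nM TRH EC20 addition for potentiator mode.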
TRHR enhancer-2: qHTS for Small Molecule Agonists and Allosteric Enhancers of Human TRH Receptor: Confirmation Screen for Enhancers. shares compounds with TRHR enhancer-1. TRH receptor cell assay, enhancer confirmation qHTS. activity change, negative = inhibition, % at 46.1 µM. 970 tested, under 10 active. AID 493076, 2011; active = well fitted curve in the direction sought with a large enough effect; inconclusive = small, poorly fitted or top-dose-only effect, or another doubt; inactive = no such curve, though single readings can be large; an effect the other way counts as inactive or inconclusive;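 note: compound effect scored on response to added TRH at EC20 of 10 nM; 0% is about no effect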
TRHR agonist-2: qHTS for Small Molecule Agonists and Allosteric Enhancers of Human TRH Receptor: Confirmation Screen for Agonists; 970 compounds, 8% hits; TRHR-expressing cells, agonist activation read-out; Potency, µM (top dose mostly 46.1 µM), for inactives: at the highest dose activation, hits mostly activators; AID 493078, 2011; shares compounds with TRHR enhancer-1; active = well fitted curve in the direction sought with a large enough effect; inconclusive = small, poorly fitted or top-dose-only effect, or another doubt; inactive = no such curve, though single readings can be large; an effect the other way counts as inactive or inconclusive; note: potency is the fitted concentration of half-maximal effect; 0% is about no effect; nearly all actives have a fitted effect of over 75% in size
* hit, by the source's call; ? = inconclusive; nt = not tested or not shown. Cut-off read from the data, not from the text of the source, unless noted: active = activation above about 30%; inactive = the rest.

SMILES	TRHR enhancer-1	D1 antag	D1 ag	D1 potentiator	TRHR agonist-1	TRHR enhancer-2	TRHR agonist-2
Cc1ccc(NC(=O)c2ccc3[nH]c(=O)c(=O)[nH]c3c2)nc1	-2	13	2	-2	1	nt	nt
CN(C[C@H](Cc1ccccc1)N(CCN(CCc1ccccc1)N=O)N=O)N=O	43*	19	-5	-4	0	-5	3%
Cc1csc(NC(=O)CSc2nc(=O)[nH]c3c2CCCC3)n1	66*	11	6	-3	0	-7	1%
CCOC(=O)c1c(NC(=O)COC)sc(C(C)=O)c1C	0	1	2	-3	33*	13	-1%
Cc1ccccc1CN1C(=O)c2ccccc2S(=O)c2ccc(C(=O)NCc3ccccc3)cc21 (stereo unspecified)	4	-7	-1	-1	0	nt	nt
COc1ccc(NC(=O)CN(C)C(=O)CNC(=O)c2sc3ccccc3c2Cl)cc1	45*	-1	1	-9	0	1	1%
O=C(NC(=S)Nc1ccccn1)c1cccc([N+](=O)[O-])c1	-6	-55*	0	-6	0	nt	nt
COc1cccc(CN2CCCN(Cc3ccc(F)cc3)S2(=O)=O)c1	18	-3	12	-4	-1	nt	nt
O=C(Nc1ccccc1)/C(=C/c1ccc2c(c1)OCO2)NC(=O)c1ccco1	52*	0	3	-7	0	2	0%
O=[S+]([O-])(c1ccc2c(c1)OCCO2)N1CCN([S+](=O)([O-])c2c(F)cc(O)cc2F)CC1	-4	-24	2	-4	1	nt	nt
CCOc1ccccc1NC(=O)C1CC(=O)n2ncnc2N1 (stereo unspecified)	48*	5	3	0	0	0	0%
CCOc1ccc(-c2cc(OC(=O)c3ccccc3)c3c(C)oc(C)c3c(=O)c2)cc1	-4	9	1	-3	0	nt	nt
Cc1cc(C)c(/C=C/c2onc(C)c2S(=O)(=O)N2CCC(C(=O)NCc3ccccc3Cl)CC2)c(C)c1	0	-2	4	-1	1	nt	nt
CCOC(=O)Cc1nnc(NC(=O)COc2ccc(C)cc2)s1	41*	-18	17	-4	1	?	2%
Cc1oc2ccc(O)c(CN(C)Cc3ccccc3)c2c1C(=O)Nc1cccc(C(F)(F)F)c1	3	8	1	-3	-1	nt	nt
COc1ccc(C2/C(=C(\O)c3ccc4c(c3)OCCO4)C(=O)C(=O)N2c2nc(C)c(C(C)=O)s2)cc1 (stereo unspecified)	41*	-14	2	-7	0	2	2%
CC(OC(=O)CN1C(=O)C2CC=CCC2C1=O)C(=O)Nc1ccc(F)cc1Cl (stereo unspecified)	43*	5	8	-5	0	3	7%
CC1(C)Oc2ccc(C(=O)NC3CCCCC3)cc2N(CC#N)C1=O	46*	8	4	-2	0	1	7%
FC(F)Oc1ccc(-c2csc(=Nc3cccnc3)n2CC2CCCO2)cc1 (stereo unspecified)	-6	-31*	15	-2	0	nt	nt
COc1cccc(C(=O)NCCS(=O)(=O)N(C)C2CCCCC2)c1	3	-6	-1	-8	0	nt	nt
COc1ccc(CNC(=O)CN2C(=O)CCn3nc(-c4ccccc4)cc32)c(OC)c1	13	1	0	0	0	nt	nt
Cc1ccc(C2CC(=O)n3nc(-c4cccc(C)c4)nc3S2)cc1 (stereo unspecified)	2	-13	-1	-4	0	nt	nt
CCOC(=O)c1c(C)oc2nc(C)nc(NCCc3ccc(SC)cc3)c12	12	-32*	5	-6	0	nt	nt
CCOC(=O)N1CCC(NC(=O)c2ccc3c(c2)N(Cc2cccc(C)c2)C(=O)c2ccccc2S3(=O)=O)CC1	-3	-8	10	-4	1	nt	nt
N#Cc1c(C(F)(F)F)cc(-c2cccs2)nc1SCC(=O)Nc1ccc(F)cc1	1	5	16	-1	5	nt	nt
COc1ccccc1CNC(=O)Cn1c(-c2ccc(F)cc2)cc(C(C)=O)c1C	10	7	-1	-4	-1	nt	nt
